Whole data set: some 33,000 sequences, median “E-score (-0.5 to 0.5)” near -0.054, cut for the highest 2% near 0.39. Shown is part of a subset that was picked to be rich in the highest values.
Target: Ylr278c (UniProt Q05854)
Experiment: PBM E-score (8-mer binding enrichment) (E-score (-0.5 to 0.5)); higher = stronger / more preferred TF binding
Details: protein concentration: 200 nM; construct: GST-DNA-binding domain
How it was run: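 PURExpress in vitro transcription/translation supplied GST-tagged yeast transcription factors, either full-length or DNA-binding domain. Applied at about 100-200 nM to universal all-10-mer Agilent arrays double-stranded by primer extension, the bound protein was detected with fluorescent anti-GST. E-scores, modified Wilcoxon-Mann-Whitney statistics, were given by the Universal PBM Analysis Suite to ungapped eight-base words pooled with their reverse complements after masliner normalisation.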

Chain of UniProt Q05854 (Q05854 whole entry): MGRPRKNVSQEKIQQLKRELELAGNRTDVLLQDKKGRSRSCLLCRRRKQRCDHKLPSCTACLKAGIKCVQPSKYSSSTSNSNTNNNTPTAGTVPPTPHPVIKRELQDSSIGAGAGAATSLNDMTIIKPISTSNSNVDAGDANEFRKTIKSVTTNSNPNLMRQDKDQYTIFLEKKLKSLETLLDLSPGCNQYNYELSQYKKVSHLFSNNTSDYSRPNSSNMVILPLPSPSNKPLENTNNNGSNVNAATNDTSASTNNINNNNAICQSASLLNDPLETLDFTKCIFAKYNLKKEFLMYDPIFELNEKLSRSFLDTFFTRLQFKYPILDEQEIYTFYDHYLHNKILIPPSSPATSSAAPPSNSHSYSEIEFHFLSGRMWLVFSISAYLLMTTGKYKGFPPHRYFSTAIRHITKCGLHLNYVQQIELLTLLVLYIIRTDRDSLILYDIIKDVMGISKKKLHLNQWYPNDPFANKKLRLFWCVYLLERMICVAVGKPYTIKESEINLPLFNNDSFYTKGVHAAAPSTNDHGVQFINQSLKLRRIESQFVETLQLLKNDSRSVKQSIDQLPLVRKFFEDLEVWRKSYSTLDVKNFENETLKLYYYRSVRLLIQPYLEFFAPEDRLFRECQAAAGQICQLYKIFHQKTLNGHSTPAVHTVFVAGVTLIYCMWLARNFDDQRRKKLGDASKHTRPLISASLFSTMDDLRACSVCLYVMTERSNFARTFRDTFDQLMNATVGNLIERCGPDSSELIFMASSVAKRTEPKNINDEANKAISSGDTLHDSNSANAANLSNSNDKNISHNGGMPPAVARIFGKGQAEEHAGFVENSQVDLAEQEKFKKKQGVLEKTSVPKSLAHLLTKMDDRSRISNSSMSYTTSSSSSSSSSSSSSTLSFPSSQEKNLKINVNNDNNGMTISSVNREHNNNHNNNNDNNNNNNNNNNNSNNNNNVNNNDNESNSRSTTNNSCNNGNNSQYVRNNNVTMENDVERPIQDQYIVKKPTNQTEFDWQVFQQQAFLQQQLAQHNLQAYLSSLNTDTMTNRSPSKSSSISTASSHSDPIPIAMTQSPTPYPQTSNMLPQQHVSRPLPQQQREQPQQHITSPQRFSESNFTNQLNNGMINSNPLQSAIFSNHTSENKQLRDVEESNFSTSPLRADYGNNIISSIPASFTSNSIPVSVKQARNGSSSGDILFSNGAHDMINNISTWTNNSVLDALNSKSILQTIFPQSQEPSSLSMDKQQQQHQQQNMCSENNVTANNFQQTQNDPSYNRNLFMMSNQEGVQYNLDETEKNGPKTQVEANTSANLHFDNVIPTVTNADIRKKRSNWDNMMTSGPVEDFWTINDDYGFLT

Sequence | PBM E-score
AATCCGGT | 0.442
CGGCGGCA | 0.281
CGGGATTC | 0.392
ATCCATCA | -0.135
GTATGCGA | -0.0635
AAACACCT | -0.135
AAGTCCGA | 0.483
GTCCGCAA | 0.334
GATCGGGA | 0.227
ACTCCAGG | 0.00347
AATCCCGG | 0.439
AACTCCAA | -0.00212
ACCGCCCA | 0.154
AACTGACC | 0.152
AGACTCCT | -0.224
CGTGATGC | 0.073
AGCAATCA | -0.118
CCGGTATC | 0.32
ACCTCTGA | -0.0775
CCAGTCCC | -0.0319
AATCCGGG | 0.417
ATCCGGCA | 0.369
ACGCTCTA | -0.183
AGCGCGGA | 0.325
AAACCCTC | -0.0128
CCACCGAC | 0.0976

Sequence | PBM E-score
GTCAGGAC | -0.266
CCGGAGTA | 0.485
ACTACGCT | -0.0389
GTCCGGAA | 0.44
AAATCCCG | 0.426
AAACCGGT | 0.204
GGCTCGGA | 0.38
ATACCCCG | 0.401
AAGGAGCA | -0.0618
CCCCGACC | 0.28
AAACCCCG | 0.449
CTCGGATC | 0.34
ATCGCCGA | 0.373
ACTGCTAA | -0.185
CCGGCGAA | 0.404
TGCGGAAA | 0.334
TCCCCCGA | 0.263
AACCTCAT | -0.143
GAGACTAC | 0.0263
ATTATCCG | 0.393
ATTGTCCC | 0.0603
CGACTCCA | -0.0167
GATGGGGC | -0.023
GAGCGCTC | 0.0431
CCCGGATC | 0.403
GAACCGGA | 0.426

Sequence | PBM E-score
GTCCGATA | 0.414
CCTTCGGC | 0.112
AAACAACA | -0.119
AACCCGGA | 0.435
CCCTAGTC | -0.368
GAGGAGGA | -0.246
TCCCCGAA | 0.357
TACTCGGA | 0.342
ACTCCTAT | -0.0311
AGGAGACA | -0.0751
ACCCGGAG | 0.46
ATTGAACG | -0.114
CCGTTGTC | 0.233
GCCCGAAC | 0.215
TGGAGAAA | -0.0369
AACGCCAA | -0.0358
ACGCAGAA | -0.0444
AGGAGCAC | -0.0853
ACAATCGA | -0.178
GCATTGGA | 0.0238
GCGGATTA | 0.261
CATGCCGA | 0.217
CCAGTCCA | -0.17
GCGGGGTA | 0.323
CCCGCCGA | 0.334
TAACCGCA | 0.0534

Sequence | PBM E-score
GCCCGGAC | 0.406
CTCCGGCC | 0.455
CGAGCTTC | 0.028
GCCGGGAA | 0.329
ATAGCTCG | -0.0396
CCCTCCGC | 0.259
GAAAGTAA | -0.0679
CATGTACG | -0.0652
AATCCGCA | 0.316
TAGCTTAA | -0.198
ACTCTGTA | -0.175
CTCCGCAC | 0.41
AGTCCTAA | -0.163
AACAGTTC | -0.0219
AGCGGAGC | 0.381
AACTCCCG | 0.365
ATTCCGGG | 0.443
CAACTCCG | 0.486
GAAGTTAC | 0.0322
ACACACTA | -0.13
TAAGTGAA | -0.072
TTCCGCAA | 0.298
CGGATTAA | 0.39
AGCAGACG | -0.00216
AGTCTCCG | 0.434
GCTGAACA | -0.153

Sequence | PBM E-score
AAGTAGGA | -0.313
AGCCTCCG | 0.381
TCCGAGAA | 0.421
AACGGACT | 0.328
CCCCCGAC | 0.228
CCGGACAG | 0.357
AGAGGCTA | -0.164
CTTCCGGC | 0.371
AGGAGACG | -0.12
GTGGGAAC | -0.189
ACCCGGCA | 0.174
TCCGATAA | 0.428
ATACACAT | -0.212
ACATCCGC | 0.352
CCGGACAA | 0.444
CTCCGATC | 0.46
ATTCCCCG | 0.375
CTTATCTA | -0.0407
TGCCGGCA | 0.347
AAATCTGT | -0.0526
AGATCCGA | 0.344
GTCAGCAA | -0.18
ATCGGCGC | 0.326
CGGCCTTC | 0.394
ATCCGTTC | 0.183
ATCCGCGC | 0.251

Sequence | PBM E-score
GCCGAAAA | 0.359
CCCGCGGC | 0.336
AGGAGATA | -0.016
CCGGCGGA | 0.456
CTCCGATA | 0.462
GAGCGCCC | 0.00794
TAGCCACA | -0.289
GAGGGAAA | -0.26
AAACTTGC | -0.0141
AGGATTTC | 0.0497
CATCCGAG | 0.193
CCCTGTCA | -0.228
ATCTCAGG | -0.0988
AGGAGCAG | -0.00465
CCGGATTC | 0.405
CACGGAGA | 0.429
CGCCGCAC | 0.222
AGGCGGAC | 0.386
CAATTCCG | 0.465
CTATCGGC | 0.239
CTGATCTC | -0.0675
ATAACTTG | -0.14
CCCGGCAA | 0.303
GCTCCGCA | 0.377
AGAAGGAT | -0.269
ATCTGAAA | -0.039

Sequence | PBM E-score
AAGATTCT | -0.242
CGTATGCC | 0.107
CCGGCCGA | 0.415
AAGTGCCT | -0.328
AATAGATT | -0.0366
AGGCTTAA | -0.00203
TCCCCGGA | 0.435
TGCTCCCA | -0.175
AGGCCTAC | -0.167
ATAGACCG | 0.0141
ATTCCGCC | 0.418
CCCGGAAC | 0.4
CAACTCCC | 0.154
GGTCGGAC | 0.355
GAGCCGGC | 0.325
CCGGAAAC | 0.404
GGAGCGGA | 0.396
GTGACGTA | -0.142
TAACCGGA | 0.431
TCTAAAGA | -0.115
GACGGAGC | 0.378
CGCCGGCG | 0.463
CGCCGGTA | 0.352
ATGTTGCC | -0.036
CTGGCGGC | 0.207
CATCTTTA | -0.0964

Sequence | PBM E-score
GCACCACC | 0.0569
GACCTCCA | 0.0669
CAACTCCA | 0.0206
TATATGCA | -0.245
CGGAGCTC | 0.441
AGGCCGGG | 0.258
CCGGGAAG | 0.334
ATTAGCTC | -0.0566
CGGACTCC | 0.423
AGATCCGG | 0.41
AACGGGCA | -0.0928
CGTCCGGA | 0.43
ATCCGTGC | 0.125
ATGCTAGC | 0.00697
CCGACGCC | 0.361
ATGTACTC | -0.0177
CACCGCGC | 0.201
TTCGGAAA | 0.419
CCCACCGA | 0.00192
CGGCCCCC | 0.173
CGCTCCCG | 0.115
GTCTGTTA | -0.13
GATCTCAC | 0.0769
CCCTCGGC | 0.207
AGAGCTAA | -0.171
CGAACGCA | 0.106

Sequence | PBM E-score
CAGTGCGG | 0.257
ACAGGCAA | -0.209
GTTCAGGA | -0.0137
GCTCAGGA | -0.173
CCGCGGAG | 0.449
CATCCGCA | 0.191
GATAGTCA | -0.0752
GAAATCGC | 0.214
GGACTGAC | -0.0427
CTAACAAC | -0.0734
GAGCCGGA | 0.407
TCATTCAA | -0.146
AGACGCAG | -0.164
CAGCACCC | -0.0668
ACTCATCC | -0.0863
GCCGACGA | 0.248
ATTCGCTA | -0.0743
ACATCCGA | 0.356
ATTCCTGC | 0.0732
ACCCGGTG | 0.277
